Laboratory results: PubChem BioAssay (Tox21)
Results filed as inconclusive are left out. Entries that show only a call come without a potency. Active and inactive are the calls of the source. Unless noted, the call rests on the fitted dose curve; in most records, active means well fitted curve in the direction sought with a large enough effect in the repeat runs; inconclusive means weak or mixed curves; inactive means no such curve, though single readings can be large; an effect the other way counts as inactive or inconclusive.

Columns and labels:
[1] = target: Aryl hydrocarbon receptor (Homo sapiens) (UniProt P35869); experiment: qHTS assay to identify small molecule that activate the aryl hydrocarbon receptor (AhR) signaling pathway (AID 743085);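 further: HG2L7.5c1 human HepG2 liver cells with stably integrated DRE-driven firefly reporter; series mostly up to about 70 µM; nearly all actives have a fitted effect of over 15% in size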
In short: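 Luminescence (ONE-Glo) from a dioxin-responsive-element luciferase reporter in HG2L7.5c1 HepG2 cells after 24 hr compound exposure at 37C; viability measured by CellTiter-Fluor fluorescence beforehand.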

[2] = target: Peroxisome proliferator-activated receptor gamma (Homo sapiens) (UniProt P37231); experiment: qHTS assay to identify small molecule agonists of the peroxisome proliferator-activated receptor gamma (PPARg) signaling pathway (AID 743094; active means well fitted activation curve with a large enough effect in the signal ratio in the repeat runs, not every such curve was filed as active; the % refers to the signal ratio)
In short: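 Quantitative HTS agonist mode: stable HEK293H line with UAS-beta-lactamase reporter under PPARg control, 17 h compound exposure at 37C, fluorescence after 1 h FRET substrate loading at room temperature.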

[3] = qHTS assay for small molecule agonists of the antioxidant response element (ARE) signaling pathway - cell viability counter screen (AID 743203; calls by dose curve; further: nearly all actives have a fitted effect of over 55% in size; further: potency means the concentration at half of the fitted maximal effect)
In short: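 Seeded at 2,000 cells/well, ARE-bla HepG2 cells were incubated 5 hrs before compound addition. After 16 hrs of treatment at 37C with 5% CO2, CellTiter-Glo reagent was added and luminescence read 30 min later.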

[4] = qHTS assay for small molecule activators of the heat shock response signaling pathway (AID 743210; active means well fitted activation curve with a large enough effect in the signal ratio in the repeat runs, with a control signal flat, not every such curve was filed as active; the % refers to the signal ratio;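 further: HeLa cells with beta-lactamase reporter driven by heat shock elements; series mostly up to about 63 µM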)
In short: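 Reporter gene assay: HeLa cells stably bearing an HSE-bla construct, compound treatment 5 h at 37 C, LiveBLAzer substrate 2.5 h at RT, fluorescence intensity.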

[5] = qHTS assay to identify small molecule agonists of the peroxisome proliferator-activated receptor delta (PPARd) signaling pathway - cell viability counter screen (AID 743211); further: nearly all actives have a fitted effect of over 55% in size; further: potency means the concentration at half of the fitted maximal effect
In short: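 Viability was measured as CellTiter-Glo luminescence (30 min, room temperature) in the same wells as the beta-lactamase readout. GeneBLAzer PPARd UAS-bla HEK293H cells received compound after 5 h plating and were incubated 17 h at 37 C.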

[6] = qHTS assay to identify small molecule antagonists of the peroxisome proliferator-activated receptor delta (PPARd) signaling pathway - cell viability counter screen (AID 743213); further: nearly all actives have a fitted effect of over 50% in size; further: potency means the concentration at half of the fitted maximal effect
In short: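 Agonist-stimulated (L165041, 300 nM final) HEK293H PPARd UAS-bla cells are exposed to compounds for 17 h at 37 C, and ATP-based luminescence (CellTiter-Glo) from the same wells reports cytotoxicity.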

[7] = target: Bile acid receptor (Homo sapiens) (UniProt Q96RI1); experiment: qHTS assay to identify small molecule antagonists of the farnesoid-X-receptor (FXR) signaling pathway (AID 743217; active means well fitted inhibition curve with a large enough effect in the signal ratio in the repeat runs, not every such curve was filed as active; the % refers to the signal ratio)
In short: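 Antagonist mode against 50 uM (final) chenodeoxycholic acid stimulation in FXR-bla HEK 293T cells, 16 h at 37 °C. Inhibition detected as reduced beta-lactamase activity via LiveBLAzer B/G FRET fluorescence after 2 h at room temperature.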

[8] = qHTS assay to identify small molecule agonists of the farnesoid-X-receptor (FXR) signaling pathway - cell viability counter screen (AID 743218); further: nearly all actives have a fitted effect of over 45% in size
In short: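 Cytotoxicity counter-screen run in parallel, same wells: FXR-UAS-bla HEK 293T cells dosed 16 h at 37 C, viability read by CellTiter-Glo luminescence after 30 min at room temperature.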

[9] = target: Bile acid receptor (Homo sapiens) (UniProt Q96RI1); experiment: qHTS assay to identify small molecule agonists of the farnesoid-X-receptor (FXR) signaling pathway (AID 743220; active means well fitted activation curve with a large enough effect in the signal ratio in the repeat runs, not every such curve was filed as active; the % refers to the signal ratio)
In short: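 Beta-lactamase reporter under UAS control in GeneBLAzer FXR HEK 293T cells (5000/well) measured with LiveBLAzer FRET substrate after 2 h at room temperature. Compound exposure lasted 16 h at 37C.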

[10] = qHTS assay to identify small molecule antagonists of the farnesoid-X-receptor (FXR) signaling pathway - cell viability counter screen (AID 743221; active means well fitted cell-killing curve with a large enough effect in the repeat runs, not every such curve was filed as active; further: nearly all actives have a fitted effect of over 50% in size; further: potency means the concentration at half of the fitted maximal effect)
In short: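 Cytotoxicity counter screen run in the FXR-bla reporter wells: HEK 293T cells exposed to compound with 50 uM (final) chenodeoxycholic acid for 16 h, 37 C, then viability measured by CellTiter-Glo luminescence after 30 min, room temperature.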

[11] = target: Vitamin D3 receptor (Homo sapiens) (UniProt P11473); experiment: qHTS assay to identify small molecule agonists of the vitamin D receptor (VDR) signaling pathway (AID 743222; calls by dose curve)
In short: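 Quantitative HTS agonist-mode screen: compounds in DMSO were pin-transferred onto VDR-bla cells and incubated 16 h at 37C, 5% CO2. Reporter activity was detected with LiveBLAzer B/G FRET substrate after 2 h at room temperature.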

[12] = qHTS assay to identify aromatase inhibitors - cell viability counter screen (AID 743084);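 further: cells stimulated with testosterone during compound exposure; nearly all actives have a fitted effect of over 55% in size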
[13] = qHTS assay to identify small molecule that activate the aryl hydrocarbon receptor (AhR) signaling pathway - cell viability counter screen (AID 743086);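 further: HepG2 liver cells carrying the AhR DRE luciferase reporter; series mostly up to about 70 µM; nearly all actives have a fitted effect of over 45% in size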
In short: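 HepG2-AhR-luc (HG2L7.5c1) cells, 4000/well, were preincubated 5 h at 37C, exposed to compound in qHTS format for 24 hr at 37C, then given CellTiter-Fluor for 30 min; viability was read as fluorescence in the reporter wells.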

[14] = qHTS assay to identify small molecule antagonists of the peroxisome proliferator-activated receptor gamma (PPARg) signaling pathway - cell viability counter screen (AID 743194); further: nearly all actives have a fitted effect of over 55% in size; further: potency means the concentration at half of the fitted maximal effect
In short: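 PPARg-UAS-bla HEK293H cells were plated, rested 5 h at 37 C, then treated with compounds plus rosiglitazone (50 nM final) for 17 h at 37 C; viability was then read by CellTiter-Glo luminescence after 30 min at room temperature.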

[15] = qHTS assay for small molecule agonists of the antioxidant response element (ARE) signaling pathway (AID 743202; active means well fitted activation curve with a large enough effect in the signal ratio in the repeat runs, not every such curve was filed as active; the % refers to the signal ratio; further: potency means the concentration at half of the fitted maximal effect)
In short: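 Compounds delivered in DMSO to ARE-bla HepG2 cells (2,000 cells/well, pre-incubated 5 h) and left 16 h at 37 C. LiveBLAzer B/G FRET substrate then added for 2 h at RT before fluorescence reading.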

[16] = qHTS assay for small molecule activators of the heat shock response signaling pathway - cell viability counter screen (AID 743209); further: nearly all actives have a fitted effect of over 50% in size; further: potency means the concentration at half of the fitted maximal effect
In short: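 First, HSE-bla HeLa cells were seeded at 1500 cells/well and kept overnight at 37 C. Next, compounds were pinned in and incubated 5 h. After the FRET substrate step, CellTiter-Glo was added and luminescence read 30 min later.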

[17] = target: Vitamin D3 receptor (Homo sapiens) (UniProt P11473); experiment: qHTS assay to identify small molecule antagonists of the vitamin D receptor (VDR) signaling pathway (AID 743223; active means well fitted inhibition curve with a large enough effect in the signal ratio in the repeat runs, not every such curve was filed as active; the % refers to the signal ratio)
In short: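 Antagonist mode: compound added to VDR-bla cells alongside agonist 1alpha,25-dihydroxyvitamin D3 (3 nM final), incubation 16 h at 37C. Read-out is LiveBLAzer FRET fluorescence, 2 h at room temperature.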

[18] = target: Peroxisome proliferator-activated receptor delta (Homo sapiens) (UniProt Q03181); experiment: qHTS assay to identify small molecule agonists of the peroxisome proliferator-activated receptor delta (PPARd) signaling pathway (AID 743212; calls by dose curve)
In short: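 A PPARd-bla HEK293H line with beta-lactamase under an Upstream Activator Sequence is treated with compounds at 37 C. Substrate loading for 2 h at room temperature precedes the fluorescence measurement.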

[19] = target: Peroxisome proliferator-activated receptor delta (Homo sapiens) (UniProt Q03181); experiment: qHTS assay to identify small molecule antagonists of the peroxisome proliferator-activated receptor delta (PPARd) signaling pathway (AID 743215; active means well fitted inhibition curve with a large enough effect in the signal ratio in the repeat runs, not every such curve was filed as active; the % refers to the signal ratio; further: series mostly up to about 62 µM)
In short: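 Inhibition of L165041-driven (300 nM final) PPARd signaling is scored in HEK293H UAS-bla cells. Exposure lasts 17 h at 37 C; beta-lactamase activity is then read by FRET substrate fluorescence after 2 h at room temperature.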

[20] = target: Peroxisome proliferator-activated receptor gamma (Homo sapiens) (UniProt P37231); experiment: qHTS assay to identify small molecule antagonists of the peroxisome proliferator-activated receptor gamma (PPARg) signaling pathway (AID 743191; calls by dose curve; further: series mostly up to about 63 µM; nearly all actives have a fitted effect of over 30% in size)
In short: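 GeneBLAzer PPARg UAS-bla HEK293H cells carrying a UAS-driven beta-lactamase reporter were plated at 3000 cells/well, preincubated 5 h at 37C, then given compound for 17 h at 37C; LiveBLAzer B/G FRET substrate was read after 1 h at room temperature.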

Chain of Peroxisome proliferator-activated receptor delta (Homo sapiens) (Q03181 whole entry, looked up): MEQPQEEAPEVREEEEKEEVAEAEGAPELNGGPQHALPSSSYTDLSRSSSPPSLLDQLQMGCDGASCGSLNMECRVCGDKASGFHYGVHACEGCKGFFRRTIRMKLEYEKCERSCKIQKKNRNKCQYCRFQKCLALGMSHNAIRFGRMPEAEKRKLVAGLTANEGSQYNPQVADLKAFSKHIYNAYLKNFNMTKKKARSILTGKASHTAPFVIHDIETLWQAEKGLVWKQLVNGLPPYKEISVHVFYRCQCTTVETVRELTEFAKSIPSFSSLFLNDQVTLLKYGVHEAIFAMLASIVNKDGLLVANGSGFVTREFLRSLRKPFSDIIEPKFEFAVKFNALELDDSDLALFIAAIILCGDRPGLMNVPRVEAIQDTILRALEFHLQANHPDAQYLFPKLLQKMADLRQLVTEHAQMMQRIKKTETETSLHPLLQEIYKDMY
Chain of Vitamin D3 receptor (Homo sapiens) (P11473 whole entry, looked up): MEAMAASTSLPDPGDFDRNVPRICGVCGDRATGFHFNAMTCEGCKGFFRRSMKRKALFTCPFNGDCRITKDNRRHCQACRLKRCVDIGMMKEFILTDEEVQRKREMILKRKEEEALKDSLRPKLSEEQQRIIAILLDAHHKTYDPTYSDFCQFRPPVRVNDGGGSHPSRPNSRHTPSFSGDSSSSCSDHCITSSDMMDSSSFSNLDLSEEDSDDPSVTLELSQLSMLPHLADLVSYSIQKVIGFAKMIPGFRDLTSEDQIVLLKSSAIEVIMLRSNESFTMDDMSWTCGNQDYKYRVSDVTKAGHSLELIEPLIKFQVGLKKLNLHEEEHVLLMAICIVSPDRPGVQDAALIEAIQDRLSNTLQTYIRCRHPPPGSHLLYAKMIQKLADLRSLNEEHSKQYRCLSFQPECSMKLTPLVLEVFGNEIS
Chain of Aryl hydrocarbon receptor (Homo sapiens) (P35869 whole entry, looked up): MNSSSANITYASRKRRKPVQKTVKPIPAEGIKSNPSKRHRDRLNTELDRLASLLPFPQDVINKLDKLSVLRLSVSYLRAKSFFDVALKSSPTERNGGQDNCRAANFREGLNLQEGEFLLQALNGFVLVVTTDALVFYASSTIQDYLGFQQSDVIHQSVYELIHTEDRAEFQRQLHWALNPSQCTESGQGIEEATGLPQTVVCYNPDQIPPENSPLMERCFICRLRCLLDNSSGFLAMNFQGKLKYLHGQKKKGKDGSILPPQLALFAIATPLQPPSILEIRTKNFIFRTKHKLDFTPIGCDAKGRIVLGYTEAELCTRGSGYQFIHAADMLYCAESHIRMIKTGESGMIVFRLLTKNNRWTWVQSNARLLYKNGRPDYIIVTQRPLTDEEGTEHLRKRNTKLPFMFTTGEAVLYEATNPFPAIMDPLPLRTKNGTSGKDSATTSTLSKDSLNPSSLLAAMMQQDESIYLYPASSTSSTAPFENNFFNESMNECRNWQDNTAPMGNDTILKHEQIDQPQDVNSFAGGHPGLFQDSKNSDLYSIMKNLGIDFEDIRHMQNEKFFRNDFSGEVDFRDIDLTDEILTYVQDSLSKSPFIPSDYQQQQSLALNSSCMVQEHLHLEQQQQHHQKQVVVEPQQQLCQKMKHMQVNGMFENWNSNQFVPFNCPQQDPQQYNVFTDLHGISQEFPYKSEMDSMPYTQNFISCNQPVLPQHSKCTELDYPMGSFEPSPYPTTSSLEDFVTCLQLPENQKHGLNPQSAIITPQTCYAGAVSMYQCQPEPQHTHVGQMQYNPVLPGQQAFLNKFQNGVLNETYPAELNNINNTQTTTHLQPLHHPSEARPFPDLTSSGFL
Chain of Peroxisome proliferator-activated receptor gamma (Homo sapiens) (P37231 whole entry, looked up): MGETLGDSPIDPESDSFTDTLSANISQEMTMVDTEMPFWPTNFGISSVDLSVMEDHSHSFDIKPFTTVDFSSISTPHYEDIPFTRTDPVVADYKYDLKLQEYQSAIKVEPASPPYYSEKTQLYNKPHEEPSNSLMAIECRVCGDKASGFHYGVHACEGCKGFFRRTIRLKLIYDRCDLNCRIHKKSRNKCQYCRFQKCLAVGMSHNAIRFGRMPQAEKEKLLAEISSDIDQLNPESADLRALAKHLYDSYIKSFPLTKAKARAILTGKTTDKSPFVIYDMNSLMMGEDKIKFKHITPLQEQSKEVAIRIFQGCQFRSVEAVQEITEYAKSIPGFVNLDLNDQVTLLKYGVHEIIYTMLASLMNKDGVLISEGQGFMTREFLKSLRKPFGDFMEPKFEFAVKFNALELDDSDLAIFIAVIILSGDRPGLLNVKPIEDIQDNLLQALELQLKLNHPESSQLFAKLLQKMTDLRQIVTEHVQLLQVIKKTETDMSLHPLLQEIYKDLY
Chain of Bile acid receptor (Homo sapiens) (Q96RI1 whole entry, looked up): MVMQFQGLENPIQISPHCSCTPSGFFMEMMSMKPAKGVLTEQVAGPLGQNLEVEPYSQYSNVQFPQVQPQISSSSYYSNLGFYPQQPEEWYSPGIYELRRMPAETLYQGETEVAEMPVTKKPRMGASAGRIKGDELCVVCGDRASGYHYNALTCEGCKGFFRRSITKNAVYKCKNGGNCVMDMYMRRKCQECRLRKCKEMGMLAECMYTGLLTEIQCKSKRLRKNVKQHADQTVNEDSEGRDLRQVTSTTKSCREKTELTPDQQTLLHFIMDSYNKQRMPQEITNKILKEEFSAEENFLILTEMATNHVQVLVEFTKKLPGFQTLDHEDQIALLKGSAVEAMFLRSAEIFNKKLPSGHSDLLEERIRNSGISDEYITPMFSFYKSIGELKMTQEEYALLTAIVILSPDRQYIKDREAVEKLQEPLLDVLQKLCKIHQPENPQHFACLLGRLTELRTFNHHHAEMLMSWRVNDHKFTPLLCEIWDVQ

| SMILES | Potency [1] | Potency [2] | Potency [3] | outcome [4] | Potency [5] | Potency [6] | outcome [7] | Potency [8] | outcome [9] | Potency [10] | outcome [11] | Potency [12] | Potency [13] | Potency [14] | Potency [15] | Potency [16] | Potency [17] | outcome [18] | outcome [19] | Potency [20] |
| --- | --- | --- | --- | --- | --- | --- | --- | --- | --- | --- | --- | --- | --- | --- | --- | --- | --- | --- | --- | --- |
| O=[N+]([O-])c1cc[n+]([O-])cc1 | inactive | inactive | 30.6 µM (active) | inactive | inactive | inactive | inactive | inactive | inactive | inactive | inactive |  |  |  |  |  |  |  |  |  |
| ClC(Cl)(Cl)c1ccc(C(Cl)(Cl)Cl)cc1 |  |  | inactive | inactive | inactive | inactive |  | inactive |  |  | inactive | inactive | inactive | inactive | inactive | inactive | inactive |  |  |  |
| CCCC(C)C | inactive | inactive | inactive | inactive | inactive |  |  |  |  | inactive | inactive |  | inactive | inactive | inactive | inactive | inactive | inactive | inactive |  |
| CC(Cc1cccc(C(F)(F)F)c1)NCCOC(=O)c1ccccc1 (stereo not given) | inactive | inactive | 23.7 µM (active) |  | 21.1 µM (active) | 18.8 µM (active) |  |  |  |  |  |  |  | 23.7 µM (active) |  | 23.7 µM (active) |  | inactive |  |  |
| NC(N)=N/N=C/c1c(Cl)cccc1Cl | inactive |  | inactive | inactive | inactive | inactive |  | inactive |  | inactive |  |  | inactive | inactive |  | inactive | inactive |  |  | inactive |
| COc1ccc2[nH]c(S(=O)Cc3ncc(C)c(OC)c3C)nc2n1 (stereo not given) |  |  | inactive | inactive | inactive | inactive |  | inactive |  |  | inactive | inactive | inactive | inactive | 10.6 µM (active) | inactive | inactive |  | inactive |  |
| NCc1ccccc1 |  |  | inactive | inactive | inactive | inactive |  | inactive |  |  | inactive |  | inactive | inactive | inactive | inactive | inactive |  |  |  |
| O=C(/C=C/c1ccc(O)c(O)c1)O[C@@H]1C[C@](O)(C(=O)O)C[C@@H](O)[C@H]1O |  |  | inactive | inactive | inactive | inactive |  |  |  |  |  |  | inactive | inactive |  | inactive |  |  | inactive |  |
| CCOC(=O)[C@H](CCc1ccccc1)N[C@H]1CCc2ccccc2N(CC(=O)O)C1=O | inactive |  |  |  | 29.8 µM (active) | 26.6 µM (active) |  |  |  | 29.8 µM (active) |  |  | inactive | inactive |  |  |  |  |  |  |
